Screening data as filed in PubChem.
Dicer processing – inhibitors of human Dicer processing of pre-microRNA | cat-ELCCA pre-miR-21 Dicer processing, chemiluminescence; stronger effect = higher value | 6% of 47,000 active | z-score at 25 µM; in the data active = z-score above about 3, passing the limit was not always enough;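 also: plate controls were vehicle for no effect and no enzyme for full effect; higher signal means more uncleaved substrate so more Dicer inhibition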
An asterisk follows results filed as active. Shown is part of a subset that was picked to be rich in hits.

`Cc1cc(Cl)ccc1Oc1ncccc1N` gave Dicer processing -2.88.
For CCOC(=O)c1cc(CC)sc1NC(=O)Cn1c(=O)oc2ccccc21 the results were Dicer processing 0.62.
Cc1cccc(OCC(O)Cn2c(CO)nc3ccccc32)c1 (configuration not stated) was read as Dicer processing -1.08.
`C=CCNc1nc2c(c(=O)[nH]c(=O)n2C)n1CC` gave Dicer processing 3.19*.
For O=[N+]([O-])c1ccc(C=Nc2c(F)cccc2F)s1 the results were Dicer processing -0.05.
Screening COc1ccc(C2/C(=C(\O)c3ccc(Cl)cc3)C(=O)C(=O)N2CCCN(C)C)c(OC)c1 (configuration not stated) returned Dicer processing -1.49.
`CCOC(=O)C1=C(C)NC2=C(C(=O)CC(c3ccccc3)C2)C1c1cccnc1` (configuration not stated) gave Dicer processing 0.89.
COc1ccc(C(=O)CC(=O)c2ccc(OC)c(OC)c2)c(O)c1 was read as Dicer processing -1.17.
`O=C(Oc1c(-c2ccccc2)c(=O)n2c3c(cccc13)CC2)c1ccccc1` gave Dicer processing -2.04.
For Cc1ccc(C2OC3(C(=O)c4ccccc4C3=O)C3C(=O)N(C4CCCCC4)C(=O)C23)cc1 (configuration not stated) the results were Dicer processing -4.2.
CC(C)(C)c1ccc(C(=O)Nc2cnc3ccccn3c2=O)cc1 was read as Dicer processing 0.61.
Screening COc1ccc(C(=O)c2oc3ccc(Cl)cc3c2N)cc1 returned Dicer processing 0.05.
`CCOc1ccc(C2C3=C(CC(C)(C)CC3=O)Nc3nc(-c4ccc(OC)cc4)nn32)cc1` (configuration not stated) gave Dicer processing 0.71.
S=C(NNc1ncccc1-n1cccc1)Nc1ccc(Cl)cc1 was read as Dicer processing 6.31.
Clc1ccc(C2=CSC3=NCCN23)cc1 was read as Dicer processing -0.67.
CSc1nnc(-c2ccc(Br)cc2)o1 was read as Dicer processing 1.54.
`Fc1ccc(/C=N/Nc2nnc3c(n2)[nH]c2ccccc23)cc1` gave Dicer processing -0.21.
For O=C(CC(=O)c1ccccc1O)c1ccco1 the results were Dicer processing -1.74.
For Cn1c(=O)c2c(nc(NCc3ccc4c(c3)OCO4)n2Cc2ccc(Br)cc2)n(C)c1=O the results were Dicer processing 1.21.
Screening O=c1c(=O)n2c(nn1CN1CCOCC1)sc1ccccc12 returned Dicer processing 4.32*.
Screening CCOC(=O)C1(C)C=C(Nc2ccc(OCC)cc2)C(=O)N1c1ccc(OCC)cc1 (configuration not stated) returned Dicer processing 3.17*.
Screening O=C1C=C(SCC(=O)c2ccc([N+](=O)[O-])cc2)SC(c2ccccc2Cl)C1 (configuration not stated) returned Dicer processing -2.11.
For COc1ccc(-c2cc(OC(=O)c3cccs3)c3c(C)oc(C)c3c(=O)c2)cc1 the results were Dicer processing 4.31*.
`O=C(NC1CCCC1)C1c2ccccc2Oc2ccccc21` gave Dicer processing 4.31*.
`CC1CCC(N2CCN(C(=O)c3ccco3)CC2)CC1` (configuration not stated) gave Dicer processing 0.07.
`CCOc1cc(C2C(C(=O)OC3CCCC3)=C(C)NC3=C2C(=O)CCC3)cc(Br)c1O` (configuration not stated) gave Dicer processing 1.74.
O=C(O)CCC(=O)N1CCc2c([nH]c3ccccc23)C1C(F)(F)F (configuration not stated) was read as Dicer processing 1.03.
`COc1ccc(C2CC(=O)C3=C(C2)NC(C)=C(C(=O)OC(C)C)C3c2ccccc2F)cc1OC` (configuration not stated) gave Dicer processing 1.67.
Cc1cccc(Cl)c1Oc1ccc(C(F)(F)F)cc1[N+](=O)[O-] was read as Dicer processing -2.32.
Screening CCO/C=C1\SC(=S)N(/N=C/c2cccc(Cl)c2)C1=O returned Dicer processing -2.29.
For CC1CCC2C(=O)N(c3ccc(N4C(=O)C5CCC(C)CC5C4=O)cc3)C(=O)C2C1 (configuration not stated) the results were Dicer processing 2.83.
For CCNC(=O)C(NC(=O)OC(C)(C)C)C(C)OCc1ccccc1 (configuration not stated) the results were Dicer processing 4.72*.
For O=C(Nc1cccc(S(=O)(=O)N2CCOCC2)c1)c1cc2sc3ccccc3c2s1 the results were Dicer processing -0.66.
Screening Nc1nc2ccc(Oc3ccc4nc(N)sc4c3)cc2s1 returned Dicer processing 3.68*.
Screening CCOC(=O)C(Sc1n[nH]c(-c2ccc(Cl)cc2)n1)C(C)=O (configuration not stated) returned Dicer processing 0.89.
Screening C=CCOc1ccc2[nH]c(C)c(C(=O)OCC)c2c1 returned Dicer processing -0.95.
For CCCCC1(CO)C(=O)N(c2ccccc2)N(c2ccccc2)C1=O the results were Dicer processing 6.12*.
Screening Fc1ccc(C2=NN(c3ccccc3)C(c3ccc(F)cc3)C2)cc1 (configuration not stated) returned Dicer processing 2.41.
CC(=O)NC1C(=O)N(C)c2c(C)cc(C)cc21 (configuration not stated) was read as Dicer processing -0.03.
Screening Cc1ccc2nc(Nc3nc(C)cc(=O)[nH]3)nc(C)c2c1 returned Dicer processing 0.87.
For Cc1ccc(S(=O)(=O)Nc2ccc(C)cc2C)cc1 the results were Dicer processing 1.65.
CC1=C(C(=O)OC(C)C)C(c2ccc(Cl)cc2)C2=C(CCCC2=O)N1 (configuration not stated) was read as Dicer processing -1.23.
For COC(=O)c1ccc(COc2ccc3ccccc3c2)o1 the results were Dicer processing 0.18.
For Cc1ccc2c(=O)c(C(=O)c3ccccc3)coc2c1 the results were Dicer processing 5.49*.
`CC(C)(C)OC(=O)NCCCN=Cc1ccc(C(F)(F)F)cc1` gave Dicer processing 0.13.
`CCOC(=O)Nc1ccc2c(c1)N(C(=O)N1CCOCC1)c1ccccc1CC2` gave Dicer processing 0.87.
CC(C)(C)c1ccc(-c2noc(CSc3n[nH]c(=O)n3C3CC3)n2)cc1 was read as Dicer processing -0.02.
COC(=O)C1=C(C)N=c2s/c(=C/c3ccc(Cl)cc3)c(=O)n2C1c1ccc(OC)cc1 (configuration not stated) was read as Dicer processing 4.62*.
Screening COc1ccccc1C(=O)CC1(O)C(=O)N(Cc2ccccc2Cl)c2ccccc21 (configuration not stated) returned Dicer processing -1.03.
O=C(O)CCCC(=O)Nc1ccn(-c2ccccc2)n1 was read as Dicer processing 0.09.
For CC1=C(C(=O)OC2CCCCC2)C(c2ccc3c(c2)OCO3)C2=C(CCCC2=O)N1 (configuration not stated) the results were Dicer processing -0.34.
COc1cccc2c1OC(c1cccs1)N1N=C(c3ccccc3O)CC21 (configuration not stated) was read as Dicer processing 1.33.
